From PubChem BioAssay (NCI) come the findings set out here.

SMILES strings stand for the structures. This is part of a sample that, as a whole, favours compounds with a hit. Of some 83,000 tested, about 20% had one in any assay.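 Interpretation: 100, growth as untreated; towards 0, rising growth inhibition; 0, no net growth; 0 to -100, cell death. Compounds scoring below 10 were considered active.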 Activity calls are given as the source filed them.

In the assay the test system is RPMI-8226 leukemia. Put plainly: NCI-60 one-dose screen, 48 h (100 = growth as untreated, 0 = no growth, -100 = all killed). The conditions noted are these: 10 µM unless noted. As to the method: Growth inhibition of the RPMI-8226 human tumor cell line is measured as a screen for anti-cancer activity. Cells are grown in 96 well plates and exposed to the test compound for 48 hours. Compounds are tested at a single concentration, which is 10^-5 M for most compounds. The reported endpoint is percent growth (GI% or GIPRCNT), where numbers from 0 - 100% represent growth inhibition, and numbers from -100% - 0 represent cell death. For example, a value of 40 represents 60% growth inhibition. A value of 0 means no net growth occurred over the course of the experiment. A value of -40 indicates 40% of cells at the beginning of the experiment died by the end of the experiment. A value of -100 means all cells are dead at the end of the experiment.
NCI-60 Human Tumor Cell Lines Screen was performed using the standard one-dose NCI protocol, which is described in more detail at https://dtp.cancer.gov/discovery_development/nci-60/default.htm.
Compounds with GIPRCNT values below 10 were considered active. Activity score was based on GIPRCNT using the following formula: […]
Score is 0 for GIPRCNT values of 100 or above, 50 for GIPRCNT values of 0, and 100 for GIPRCNT values of -100.
With `C=C(C)[C@@H]1CC[C@]2(C(=O)NCCNCCNCCN)CC[C@]3(C)[C@H](CC[C@@H]4[C@@]5(C)CC[C@H](O)C(C)(C)[C@@H]5CC[C@]43C)[C@@H]12`, the growth is -8.15% [100 µM] (active). For the molecule `O=C(N[C@@H]1CCCc2ccccc21)[C@H](CCC(=O)N1CCN(C2CCCCC2)CC1)N1C(=O)[C@@H](N2C(=O)OC[C@@H]2c2ccccc2)[C@H]1/C=C/c1ccccc1`, the growth was -13.9% (active). In the case of `COc1ccc(-c2cc(-c3ccc(Cl)cc3)nc(NCCCCNc3ccnc4cc(Cl)ccc34)n2)cc1`, the growth was 23.8% (inactive). As for `Cc1ccccc1OC(=O)c1cccc(Cl)c1`, the growth was 98.8% (inactive). With `Cc1ccc(NC(=S)/N=c2/n(-c3ccccc3)nc3n2CCN3C2=NCCN2)cc1`, the growth was 104% (inactive). As to `CCOc1cc(/C=N\NC(=O)N/N=C/c2ccc(O)c(OCC)c2)ccc1O`, the growth was 32.8% (inactive). In the case of `O=C(Nc1ccc(Nc2ccncc2)cc1)c1ccc([N+](=O)[O-])cc1`, the growth is 22.8% (inactive). For `Cc1ccc2c(c1)/C(=N\N=C/c1cn(C(C)C)c3ccccc13)C(=O)N2`, the growth is 0.866% (active).

`C=C(C)[C@@H]1CC[C@]2(C(=O)N3CCN(C)CC3)CC[C@]3(C)[C@H](CC[C@@H]4[C@@]5(C)C/C(=C/c6ccncc6)[C@H](O)C(C)(C)[C@@H]5CC[C@]43C)[C@@H]12`: the growth is -26.6% [100 µM] (active).

Regarding `CCOc1cc(NC(=O)c2ccccc2)c(OCC)cc1N`, the growth is 113% (inactive).

Consider `CS(=O)(=O)c1cccnn1`, for which the growth was 97% (inactive).

In the case of `O=C(Nc1cccnc1)c1ccc2ccc3ccc(C(=O)Nc4cccnc4)nc3c2n1`, the growth was 18.7% (inactive). Take `CCN(CC)c1ccc(/C=C/c2ccc3cc(C)ccc3[n+]2CC)cc1`: the growth is -8.91% (active).

For `O=C(C[n+]1ccn(CC(OCc2ccc(Cl)cc2Cl)c2ccc(Cl)cc2Cl)c1)c1ccc(F)cc1` (stereo not given), the growth is -46.3% (active). The value for `O=C(CCCCCCSc1nc(-c2ccc(Cl)cc2)cc(-c2ccc(Cl)cc2)n1)NO` was 34.9% (inactive); that for `CC/C=C(\C)C(CCC)(CN=O)C(=O)OCC` (stereo not given) was 96.3% (inactive). For the molecule `O=C1CC(C(F)(F)F)Cc2nc3ccc(Br)cc3cc21` (stereo not given), the growth was 77.5% (inactive). As for `CCc1cccc(Cl)c1`, the growth is 101% (inactive). Regarding `COC(=O)c1cc2c(=O)[nH]cc3c2c(n1)CCC3`, the growth is 76.2% (inactive). As to `CC[C@]12C=CCN3CC[C@@]4(c5ccc(OC)cc5N(C)[C@H]4[C@@](O)(C(=O)OC)[C@@H]1OC(=O)CCC(=O)N[C@H](Cc1c[nH]c4ccccc14)C(=O)OC)[C@@H]32`, the growth was 0.693% [100 µM] (active). As for `N#Cc1c(N2CCOCC2)nc(=S)[nH]c1-c1ccco1`, the growth is 43% (inactive). For the molecule `C=C(C)[C@@H]1CC[C@]2(C(=O)NCCNCCNC(=O)OC(C)(C)C)CC[C@]3(C)[C@H](CC[C@@H]4[C@@]5(C)CCC(=O)C(C)(C)[C@@H]5CC[C@]43C)[C@@H]12`, the growth was 22.2% [100 µM] (inactive). For `C#C[C@]1(O)CC[C@H]2[C@@H]3CC=C4c5nc(Nc6ncccn6)sc5CC[C@]4(C)[C@H]3CC[C@@]21C`, the growth is -12.3% (active). Take `CC(=O)CC(=O)SC1=NCCS1`: the growth was 98.1% (inactive). In the case of `CCCCCCCCCN(CCCCCCCCC)C(C)C(=O)c1ccc2cc(Br)c3ccccc3c2c1` (stereo not given) it was 68.7% (inactive). In the case of `C=CCCC1(C)NC(=O)NC1=O` (stereo not given) it was 104% (inactive); in that of `CC(C)(C)OC(=O)N1C=C/C(=C\Cn2cc(-c3ccccc3)nn2)CC1`, 62.9% (inactive); in that of `Cc1nc(Cl)c2c(n1)N(C)c1ccc(Cl)cc1C(C)C2` (stereo not given), 66.8% (inactive).

Turning to `O=S(=O)(c1ccc(N/N=C\c2ccccc2Cl)cc1)c1ccc(N/N=C/c2ccccc2Cl)cc1`, the growth is -16.1% (active). For the molecule `C=C(CN=[N+]=[N-])[C@@H]1CC[C@]2(C)[C@H](CC[C@@H]3[C@H]4[C@H]5OC(=O)[C@@]4(CCC5(C)C)CC[C@]32C)[C@@]1(C)CCC#N`, the growth is 57% [100 µM] (inactive). In the case of `CC(=O)OC[C@]12CC[C@@H]([C@@H](C)C(N)=O)[C@@H]1[C@H]1CC[C@@H]3[C@@]4(C)CC[C@H](OC(C)=O)C(C)(C)[C@@H]4CC[C@@]3(C)[C@]1(C)CC2` it was -18.3% [100 µM] (active); in that of `Nc1cc(Cl)cc2cccnc12`, 92.9% (inactive); in that of `CC(C)[C@H]1CCC2=C3CC[C@]45OC(=O)[C@@]6(CCC(C)(C)C[C@H]64)CC[C@@]5(C)[C@]3(C)CC[C@@]21C`, 58.2% [100 µM] (inactive). With `COc1cc2c(cc1OC(C)=O)C(=O)CCCC2`, the growth was 109% (inactive). For `CCOC(=O)c1nn(C2CCCCO2)c2ccc(NC(=O)CN3CCCC3)cc12` (stereo not given), the growth was 105% (inactive). In the case of `O=C(NCCCNC(=O)OCc1ccc2c(Br)cc(Br)c(O)c2n1)OCc1ccc2c(Br)cc(Br)c(O)c2n1`, the growth is -27.3% (active). For `O=C1/C(=C\c2cccn2Cc2ccccc2)c2ccccc2N1c1c(Cl)cccc1Cl`, the growth is 60.2% (inactive). The value for `C=C(C)[C@@H]1CC[C@]2(C)[C@H](CC[C@@H]3[C@@H]([C@@](C)(O)CCC=C(C)C)CC[C@]32C)[C@@]1(C)CCC(=O)N1CCN(C)CC1` was -38.4% [100 µM] (active); that for `CC1(C)CC[C@]23CC[C@]4(C)[C@H](CC[C@@H]5[C@@]6(C)C/C(=C/c7ccncc7)C(=O)C(C)(C)[C@@H]6CC[C@]54C)[C@H]2[C@H]1OC3=O` was 41.1% [100 µM] (inactive); that for `CC(C)(C)c1cc(C(=O)Nc2ccc(C(=O)NCCN)cc2)cc(C(C)(C)C)c1` was 15.6% (inactive).
